According to PubChem BioAssay:
For part of these data: Results with a measured potency or affinity are listed apart. Calls of active or inactive are those of the source.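 Rule for the calls, unless noted: active = fitted half-maximal concentration within the tested range, moderate curve steepness, significant signal drop, and little compound fluorescence or bead-linkage interference; inactive = the rest.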

What was measured:
[1] = target: Cell division control protein 42 homolog (Homo sapiens) (UniProt P60953); assay: inhibition of fluorescent GTP binding to constitutively active Cdc42 – biochemical, multiplex bead flow cytometry, Bodipy-FL-GTP, dose response (AID 1333;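 active = fitted half-maximal concentration within the tested dose range, moderate curve steepness, a statistically real signal drop, and little compound fluorescence or tag-binding interference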)
[2] = target: Cell division control protein 42 homolog (Homo sapiens) (UniProt P60953); assay: inhibition of fluorescent GTP binding to wildtype Cdc42 – biochemical, multiplex bead flow cytometry, Bodipy-FL-GTP, dose response (AID 1334); conditions: bead-based flow cytometry, Bodipy-FL-GTP binding to GST-Cdc42; at 100 µM (top of the series) unless noted
[3] = target: GTPase HRas (Homo sapiens) (UniProt P01112); assay: Ras wt fluorescent GTP loading blockade – biochemical, wildtype, multiplex bead flow cytometry, dose response (AID 1335;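 active = fitted half-maximal concentration within 10 nM to 100 µM, steepness 0.5 to 2, significant signal drop, low assay interference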); conditions: bead-based flow cytometry, Bodipy-GTP binding to GST-Ras; at 100 µM (top of the series) unless noted
[4] = tested on: Ras-related protein Rab-7a (dog), GTP binding; assay: blockers of fluorescent GTP binding to Rab7 – biochemical, wildtype, multiplex bead flow cytometry, dose response (AID 1336; call rule not given here)
[5] = target: Ras-related C3 botulinum toxin substrate 1 (Homo sapiens) (UniProt P63000); assay: inhibition of wildtype Rac1 nucleotide loading – biochemical, multiplex bead flow cytometry, dose response (AID 1340;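 active = dose curve with midpoint inside tested range, moderate steepness, plateau gap beyond fit error, low compound glow and bead-link interference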); conditions: GST-Rac1 beads, Bodipy-FL-GTP binding; at 100 µM (top of the series) unless noted
[6] = target: GTPase HRas (Homo sapiens) (UniProt P01112); assay: blockade of GTP loading onto mutant Ras – biochemical, activated mutant, multiplex bead flow cytometry, dose response (AID 1341;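 active = dose-response curve with midpoint inside the tested range, moderate steepness, significant amplitude and little compound fluorescence or bead-attachment interference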;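 note: GST-tagged constitutively activated Ras mutant immobilized on beads and multiplexed with other GTPases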)

Sequence of Cell division control protein 42 homolog (Homo sapiens) (P60953 whole entry, looked up): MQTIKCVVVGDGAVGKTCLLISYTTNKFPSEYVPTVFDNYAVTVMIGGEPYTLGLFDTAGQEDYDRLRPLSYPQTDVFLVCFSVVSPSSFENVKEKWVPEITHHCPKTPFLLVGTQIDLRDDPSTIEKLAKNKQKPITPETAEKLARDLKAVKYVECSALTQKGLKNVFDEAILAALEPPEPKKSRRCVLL
Sequence of GTPase HRas (Homo sapiens) (P01112 whole entry, looked up): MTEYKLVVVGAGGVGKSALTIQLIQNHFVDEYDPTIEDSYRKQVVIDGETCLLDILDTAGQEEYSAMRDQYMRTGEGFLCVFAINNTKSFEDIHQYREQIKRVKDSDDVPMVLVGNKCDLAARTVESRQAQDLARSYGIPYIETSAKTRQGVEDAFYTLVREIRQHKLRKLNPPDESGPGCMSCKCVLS

| SMILES | outcome [1] | fluorescence, percent of control (lower = inhibition) [2] | GTP binding, percent of control [3] | outcome [4] | GTP binding signal, raw median fluorescence (lower = inhibition) (MCF (arbitrary fluorescence units)) [5] | outcome [6] |
| --- | --- | --- | --- | --- | --- | --- |
| COc1ccc(-n2c(C)cc(/C=C3/SC(=S)N(C)C3=O)c2C)cc1 | inactive | 76.1% | 85.8% | inactive | 0 | inactive |
| NC(=O)N=Nc1c(O)[nH]c2c(Br)cc(Br)cc12 | inactive | 37.2% | 81.4% | inactive | 213 | inactive |
| COc1ccc(N/C=C/c2nc(SC)nnc2C)cc1 | inactive | 31.3% | 72.4% | inactive | 183 | inactive |
| Cc1ccc(C(C)C)c(OCCn2cc(C(=O)O)c3ccccc32)c1 | inactive | 66.7% | 86.3% | inactive | 44.5 | inactive |
| COc1cc(/C=N/NC(=O)CN(Cc2ccco2)S(=O)(=O)c2ccccc2)ccc1O | inactive | 32.8% | 46.1% | inactive | 104 | inactive |
| COc1nc(Nc2ccc(O)cc2)nc(OC(C(F)(F)F)C(F)(F)F)n1 | inactive | 101% | 161% | inactive | 172 | inactive |
| COc1cc(N2CCCC2)c(OC)cc1/C=C(/C#N)c1cccc(F)c1 | inactive | 137% | 214% | inactive | 210 | inactive |
| COc1cc(/C=N/Nc2nc(C)nc3c2cnn3-c2ccccc2)ccc1O | inactive | 87.1% | 128% | inactive | 241 | inactive |
| O=C(CN1CCN(c2ccc(O)cc2)CC1)Nc1cc(S(=O)(=O)N2CCCCC2)ccc1Cl | inactive | 35.8% | 87.7% | inactive | 281 | inactive |
| Cc1ccc(-c2noc(CN3C(C)CCCC3C)n2)cc1 (stereo not given) | inactive | 51.1% | 62.9% | inactive | 216 | inactive |
| CCOc1cc(/C=N/NC(=O)c2cccs2)cc([N+](=O)[O-])c1O | inactive | 25.2% | 57.7% | inactive | 108 | inactive |
| Cc1nc2ccc(-c3nc4ccc(N)cc4[nH]3)cc2[nH]1 | inactive | 35.3% | 79.9% | inactive | 210 | inactive |
| CC(C)CCNC(=O)CN(CCN1CCOCC1)C(=O)Cn1nnc(-c2ccc(F)cc2)n1 | inactive | 97.1% | 162% | inactive | 188 | inactive |
| S=c1[nH]nc(-c2ccco2)n1-c1ccc(Cl)cc1 | inactive | 28.4% | 67.6% | inactive | 209 | inactive |
| Nc1nc(CN2CCN(c3ccccc3F)CC2)nc(N2CCCc3ccccc32)n1 | inactive | 28.5% | 69.6% | inactive | 210 | inactive |
| Cc1ccc(NC(=O)CN2C(=O)S/C(=C\c3ccc(-c4cccc(C(=O)O)c4C)o3)C2=O)cc1C | inactive | 107% | 149% | inactive | 265 | inactive |
| CC(C)Nc1nnc(SCC(=O)Nc2ccc3c(c2)C(=O)c2ccccc2C3=O)s1 | inactive | 43.2% | 50.9% | inactive | 0 | inactive |
| O=C(O)c1ccc(CSCc2ccccc2Cl)o1 | inactive | 57.8% | 79.8% | inactive | 30.2 | inactive |
| COc1ccc(CCNc2cc(=O)[nH]c(N)n2)cc1 | inactive | 34.1% | 48.2% | inactive | 94.3 | inactive |
| O=C(Nc1cccc2ccccc12)c1cnccn1 | inactive | 85.4% | 156% | inactive | 181 | inactive |

| SMILES | outcome [1] | fluorescence, percent of control (lower = inhibition) [2] | GTP binding, percent of control [3] | outcome [4] | GTP binding signal, raw median fluorescence (lower = inhibition) (MCF (arbitrary fluorescence units)) [5] | outcome [6] |
| --- | --- | --- | --- | --- | --- | --- |
| OCCC1CN(Cc2cccc(O)c2)CCN1CCc1ccccc1 (stereo not given) | inactive | 40.6% | 90.6% | inactive | 342 | inactive |
| CN(C)c1ccc(/C=C/c2ccc3c4ccccc4ccc3[n+]2-c2ccccc2)cc1 | inactive | 40% | 69.7% | inactive | 236 | inactive |
| CCCc1cc(NCc2ccccn2)n2c(nc3ccccc32)c1C#N | inactive | 30.1% | 68.2% | inactive | 167 | inactive |
| CCc1c(C)nc2c(C#N)c[nH]n2c1=O | inactive | 39% | 54.3% | inactive | 114 | inactive |
| Cc1cccc(C)c1CNc1ncccc1C(=O)O | inactive | 59% | 215% | inactive | 56.4 | inactive |
| CCOc1cc(/C=C2\SC(=O)N=C2N)ccc1O | inactive | 40.7% | 81% | inactive | 174 | inactive |
| Cc1ccc(NS(=O)(=O)c2cc(NC(=O)c3ccc4c(c3)NC(=O)CS4)ccc2Cl)c(C)c1 | inactive | 36.1% | 86.2% | inactive | 282 | inactive |
| COc1cc(NC(=O)c2cccs2)c(OC)cc1NC(=O)CCC(=O)Nc1ccc2ncccc2c1 | inactive | 30.9% | 69.1% | inactive | 196 | inactive |
| CC(C)CCn1c(CN2CCN(Cc3ccccc3)CC2)nc2c1c(=O)n(C)c(=O)n2C | inactive | 89.2% | 165% | inactive | 178 | inactive |
| COc1cc(N2CCCC2)c(OC)cc1/C=C(/C#N)c1cccc(Br)c1 | inactive | 103% | 110% | inactive | 228 | inactive |
| O=C(O)Cn1cc(C(=O)C2CCCCC2)c2ccccc21 | inactive | 59.5% | 88.6% | inactive | 32 | inactive |
| O=C(O)c1cc2ccccc2nc1OCCc1ccccc1 | inactive | 55.8% | 222% | inactive | 50.3 | inactive |
| O=C(COC(=O)/C=C/c1cccs1)Nc1ccc2ccccc2c1 | inactive | 43.2% | 58.6% | inactive | 183 | inactive |
| COc1ccccc1NC(=O)CSc1ccc2nnc(-c3cccnc3)n2n1 | inactive | 36.4% | 49% | inactive | 114 | inactive |
| Cc1cc(-c2nnc3n2N=C(c2ccc(-c4ccccc4)cc2)CS3)n[nH]1 | inactive | 31.3% | 72.4% | inactive | 172 | inactive |
| COc1ccc(-c2noc(CCC(=O)N3CCN(c4cc(C)ccc4C)CC3)n2)cc1 | inactive | 25.4% | 76% | inactive | 195 | inactive |
| COc1ccc2[nH]c3nc(SCC(=O)Nc4ccc5c(c4)OCO5)nnc3c2c1 | inactive | 70.4% | 150% | inactive | 164 | inactive |
| CCOCCCNc1nc(=S)[nH]c2cc(OC)c(OC)cc12 | inactive | 60.4% | 99.7% | inactive | 111 | inactive |
| O=C(CCc1nnc(-c2ccc3c(c2)OCO3)o1)N1CCC(c2ccc(F)cc2)C1 (stereo not given) | inactive | 36.1% | 88.1% | inactive | 303 | inactive |
| O=c1c2ccccc2nc2c3ccccc3c(Cl)nn12 | inactive | 36.6% | 83.1% | inactive | 213 | inactive |

| SMILES | outcome [1] | fluorescence, percent of control (lower = inhibition) [2] | GTP binding, percent of control [3] | outcome [4] | GTP binding signal, raw median fluorescence (lower = inhibition) (MCF (arbitrary fluorescence units)) [5] | outcome [6] |
| --- | --- | --- | --- | --- | --- | --- |
| CCOC(=O)c1c(-c2ccc(C)cc2)csc1NC(=O)/C(C#N)=C/c1ccc(O)c(OC)c1 | inactive | 87.8% | 99.4% | inactive | 226 | inactive |
| COc1ccc2oc(COc3ccccc3)c(C(=O)O)c2c1 | inactive | 59.6% | 87.3% | inactive | 29.6 | inactive |
| Cn1c(SCCOc2ccccc2F)nc2ccccc2c1=O | inactive | 29.1% | 71.9% | inactive | 158 | inactive |
| CCCc1cc(N2CCN(C(=O)c3ccco3)CC2)n2c(nc3ccccc32)c1C#N | inactive | 34.7% | 79% | inactive | 240 | inactive |
| O=C(Nc1cccc(-c2ccc3nncn3n2)c1)c1ccco1 | inactive | 32.1% | 73% | inactive | 157 | inactive |
| O=C(O)c1cccnc1SCc1cccc(F)c1 | inactive | 78.4% | 92.9% | inactive | 52.6 | inactive |
| O=C(O)c1ccc(CNCc2ccccc2Cl)s1 | inactive | 62% | 86.6% | inactive | 32.2 | inactive |
| NC(=S)Nc1cccc2cc3ccccc3cc12 | inactive | 75.3% | 120% | inactive | 137 | inactive |
| O=S1(=O)N=C(N(CCO)/N=C/C=C/c2ccccc2)c2ccccc21 | inactive | 22.8% | 35.3% | inactive | 101 | inactive |
| COc1ccccc1OCCn1cc(C(=O)O)c2c(C)cccc21 | inactive | 56.8% | 202% | inactive | 55.3 | inactive |
| S=c1[nH]nc(-c2ccco2)n1-c1ccccc1Cl | inactive | 26.1% | 60.5% | inactive | 231 | inactive |
| Cn1cc([C@@H]2C[C@H]3CN(Cc4cccc(Cl)c4)C(=O)[C@]34CCCN24)c2ccccc21 | inactive | 61.3% | 111% | inactive | 276 | inactive |
| COc1cc(C(=S)NCc2ccccc2)cc(Br)c1O | inactive | 23.5% | 56.3% | inactive | 246 | inactive |
| COc1ccccc1CCNCc1ccc(C(=O)O)s1 | inactive | 63% | 88.4% | inactive | 34.1 | inactive |
| COc1ccccc1N1CCN(S(=O)(=O)c2cccc(F)c2)CC1 | inactive | 49% | 62.4% | inactive | 213 | inactive |
| Cc1ccccc1NC(=O)c1ccc(NC(=O)C2CC(=O)OC23CCCCC3)cc1 (stereo not given) | inactive | 32.9% | 76.1% | inactive | 195 | inactive |
| O=c1c2ccccc2nc2ccc(NCc3ccco3)nn12 | inactive | 31.4% | 71.8% | inactive | 196 | inactive |
| COc1ccc(-n2cc(-c3ccccc3)c3c(=O)[nH]cnc32)cc1 | inactive | 39.1% | 84.4% | inactive | 327 | inactive |
| CC(C)(C)NC(=O)CCN(/N=C/c1ccc([N+](=O)[O-])o1)C1=NS(=O)(=O)c2ccccc21 | inactive | 23.6% | 33.1% | inactive | 86.3 | inactive |
| Cc1cccc(OCC(=O)N/N=C/c2ccc3c(c2)OCO3)c1 | inactive | 34.8% | 89.5% | inactive | 256 | inactive |
